Screening data deposited in PubChem BioAssay by National Center for Advancing Translational Sciences (NCATS).
RORg inh: qHTS for inhibitors of ROR gamma transcriptional activity; Drosophila S2 Gal4-RORgamma UAS-luciferase reporter, 20 h; Potency, µM (highest dose often 53.6 µM), most hits filed as inhibitors; actives 5.4% (n = 310,000); further: nearly all actives have a fitted effect of over 60% in size
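Drosophila Schneider cells stably carrying a metallothionein-driven Gal4 DBD–ROR gamma fusion and a UAS-Photinus luciferase reporter were exposed to compound for 1 hr, then induced with copper sulfate (700 uM final) for 20 hr at ambient temperature before luminescence reading.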
PINK1 modulator: A Quantitative High throughput Screen to Identify Chemical Modulators of PINK1 Expression | PINK1 immunofluorescence, high-content cytometry, 24 h | Potency, µM (top dose mostly 76.6 µM), most hits filed as activators | actives 0.2% (n = 410,000) | AID 624263, 2012; active means well fitted activation curve with a large enough effect; inconclusive means small, poorly fitted or top-dose-only effect; cell line not stated here; further: nearly all actives have a fitted effect of over 65% in size
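A stable cell line was treated with compounds at 5 concentrations for 24 hours, with CCCP as control. PINK1 levels and mitochondrial localization were measured by immunofluorescence with mitochondrial, cell and nuclear markers after fixation, read by laser-scanning cytometry.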
ClpP mod: qHTS Assay for Activators of ClpP | purified B. subtilis ClpP, FRET peptide cleavage, 20 min | Potency, µM (titrated, usually from 57.5 µM) | actives 1.9% (n = 340,000) | AID 651965, 2013; active means well fitted falling curve with a large enough effect; inconclusive means small, poorly fitted or top-dose-only effect; inactive means no such curve, though single readings can be large or run the other way; further: the source files actives as falling curves though it sought activators and does not explain the sign; nearly all actives have a fitted effect of over 65% in size
Target sequence (P80244 whole entry, looked up): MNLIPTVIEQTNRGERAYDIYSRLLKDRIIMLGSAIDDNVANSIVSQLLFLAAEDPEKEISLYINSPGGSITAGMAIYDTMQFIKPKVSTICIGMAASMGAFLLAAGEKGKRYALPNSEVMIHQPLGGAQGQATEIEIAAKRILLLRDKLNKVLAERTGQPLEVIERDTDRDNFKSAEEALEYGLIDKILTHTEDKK
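FRET quenching reversal measured ClpP activation: 10 microg/mL B. subtilis ClpP at pH 8 with the FRET-FV decapeptide, read at 430 nm after 320 nm excitation. The 20-min minus 0-min signal was scaled between DMSO/no-enzyme wells and ADEP (5.8 microM final).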
Epigenetic reg: Quantitative High-Throughput Screen for Regulators of Epigenetic Control; AID 1865, 2009; Potency, µM (highest dose often 53.9 µM), most hits filed as activators; murine LDR cells, GFP reporter derepression, 30 h; actives 0.2% (n = 280,000); further: nearly all actives have a fitted effect of over 60% in size
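GFP-positive cell count by laser-scanning cytometry (objects 20–120 um) after 30 h, 37 C compound exposure of murine LDR cells; reporter is CMV-GFP integrated at a silenced locus, inducible by HDAC or DNMT inhibitors.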
Sfp inh: qHTS Assay for Inhibitors of Bacillus subtilis Sfp phosphopantetheinyl transferase (PPTase). Biochemical Sfp PPTase activity, qHTS. 4'-phosphopantetheinyl transferase ffp (Bacillus subtilis), Q9F4F7. Potency, µM, usual class: inhibitors. actives 3.5% (n = 310,000);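 further: the enzyme is Sfp with the accession as filed and its product quenches rhodamine fluorescence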
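After 15 min at room temperature with compound, 15 nM Sfp received 5 uM rhodamine-CoA plus 12.5 uM BHQ-2-ybbR (50 mM Hepes pH 7.6, 10 mM MgCl2). Rate came from the fluorescence difference over 30 min, ex 525/em 598 nm.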
VP16 counter: VP16 counterscreen qHTS for inhibitors of ROR gamma transcriptional activity | Drosophila S2 Gal4-VP16 UAS-luciferase, luminescence, 20 h | Potency, µM (highest dose often 53.6 µM), hits mostly inhibitors | actives 3.5% (n = 310,000) | AID 2546, 2010;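 further: Gal4-VP16 expression switched on by copper sulfate through the metallothionein promoter; nearly all actives have a fitted effect of over 50% in size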
Hits are given with their value; 0 = inactive; ? = inconclusive; - = no result shown; ! = not active in a repeat; [ ] = another dose, or the depositor's remark. Shown are actives, neighbours in structure and some others; about 8.1% of the full set was active somewhere. Unless noted, the call rests on the fitted dose curve; in most records, active means well fitted curve in the direction sought with a large enough effect; inconclusive means small, poorly fitted or top-dose-only effect, or another doubt; inactive means no such curve, though single readings can be large; an effect the other way counts as inactive or inconclusive.

SMILES	RORg inh	PINK1 modulator	ClpP mod	Epigenetic reg	Sfp inh	VP16 counter
N#CCCN(Cc1cccnc1)C(=S)NCc1ccco1	0	0	0	0	25.1µM	0
COc1cc(CN(C)CC(=O)c2[nH]c(C)c(C(C)=O)c2C)ccc1OC(F)F	0	0	0	0	?	2.8µM
Cc1ccc(OC(=O)c2ccccc2)cc1C	-	0	28µM	-	-	-
CC(=O)N(Cc1cccnc1)c1cccc(-c2nc3ccccc3s2)c1	0	0	14µM	0	0	?
CC(/C=C1\SC(=S)N(C(C(=O)O)c2ccccc2)C1=O)=C\c1ccccc1 (stereo unspecified)	0	0	0	0	0	0
CC1=CC(C)(C)NC(=S)N1c1ccc(C)cc1	1.6µM	0	0	0	0	3.5µM
Cc1cc(N2CCC(C(=O)Nc3ccccc3Cl)CC2)n2nc(C)c(-c3ccc(Cl)cc3)c2n1	-	0	0	0	-	-
COc1ccc2c(c1)C1=NN(/C(C)=C/C(C)=O)C(c3ccc(F)cc3)C1CC2 (stereo unspecified)	0	0	20µM	0	0	?
CNC[C@H](Cc1ccccc1)NC[C@@H](Cc1cccc2ccccc12)NCCc1ccc(C)cc1	?	0	0	-	50µM	?
COc1cc2c(=O)c(S(=O)(=O)c3ccc(F)cc3)cn(Cc3ccccc3C)c2cc1OC	-	0	?	0	-	-
CCc1ccc(/C=N/NC(=O)c2cc(-c3ccncc3)nc3ccccc23)s1	2µM	0	0	0	0	5.6µM
CCc1ccc2c(c1)C(NC(C)=O)C(=O)N2CC (stereo unspecified)	0	0	0	0	56µM	0
O=C1COc2ccc(C(=O)c3ccccc3C(=O)O)cc2N1	0	0	0	0	0	0
CCOc1ccc(NC(=O)Cn2cc(C(=O)c3ccc(CC)cc3)c(=O)c3ccc(C)nc32)cc1	-	0	0	0	-	-
Cc1ccn2c(=O)cc(CSc3nnc(C)s3)nc2c1	-	0	0	0	-	-
Cc1cc(C)cc(-n2c(C)nc3cc(C(=O)NCc4ccc(F)cc4)ccc32)c1	-	0	0	0	-	-
CCCN1CNC(=S)N(c2ccc(C)cc2C)C1	3.98µM	0	-	0	0	?
Brc1cccc[n+]1CCCC[n+]1ccccc1Br	-	0	?	-	-	-
O=C(c1cccc(Cl)c1)N1CCC(C(=O)N2CCN(Cc3ccccc3)CC2)CC1	?	0	28µM	-	0	0
O=C(Nc1ccc(F)cc1)Nc1cc(OCC(F)(F)F)cc(OCC(F)(F)F)c1	?	?	0	0	0	6.3µM
Cc1c([N+](=O)[O-])c2ccc(O)cc2n1-c1ccccc1	0	0	0	0	0	0
O=C(O)c1cccc(NC(=S)NC(=O)c2ccc3ccccc3c2)c1	10µM	0	0	-	0	7.08µM
Cc1nn2c(NC(C)C)c3c(nc2c1-c1ccccc1)CCC3	3.5µM	0	0	0	0	0
O=C1c2[nH]nc(-c3ccccc3O)c2C(c2ccc(Cl)cc2)N1Cc1ccco1 (stereo unspecified)	-	0	0	0	-	-
Cc1c2oc3c(C)ccc(C(=O)N[C@@H]4C(=O)N[C@H](C(C)C)C(=O)N5CCC[C@H]5C(=O)N(C)CC(=O)N(C)[C@@H](C(C)C)C(=O)O[C@@H]4C)c3nc-2c(C(=O)N[C@@H]2C(=O)N[C@H](C(C)C)C(=O)N3CCC[C@H]3C(=O)N(C)CC(=O)N(C)[C@@H](C(C)C)C(=O)O[C@@H]2C)c(N)c1=O	0.0224µM	-	-	0	0	20µM!
SMILES	RORg inh	PINK1 modulator	ClpP mod	Epigenetic reg	Sfp inh	VP16 counter
C=CSc1sc(Cl)c(N(C)C)c1[N+](=O)[O-]	0	0	-	0	0	0
Cc1ccc(O)c(/C=N/NC(=O)Cc2ccc(Cl)cc2)c1	0.631µM	0	0	-	0	0.631µM
O=C(CN1CCOCC1)Nc1nc(-c2ccc3c(c2)CCN3S(=O)(=O)c2ccccc2)cs1	0	0	0	0	0	?
Cc1ccc(-n2c(C)nc3c(cnn3-c3ccc(F)cc3)c2=O)cc1	0	0	0	0	0	8.91µM
O=C(Nc1cccc(O)c1)c1cc(-c2ccc3c(c2)OCO3)on1	4µM	0	0	-	0	1.4µM
CCC(C)c1ccc(NC(=S)Nc2ccc(OC)c(OC)c2)cc1 (stereo unspecified)	?	0	0	0	0	0
CCOc1ccc(C2Sc3ccccc3NC3=C2C(=O)OC3)cc1 (stereo unspecified)	0	0	0	0	0	0
